The supplement of paper PMC7801607

These compounds were tested on CHO (assay: % viability of CHO cells (MTT); higher = less toxic). Conditions: 2 µM; 48 h.
How it was run: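 CHO cells seeded at 10^6 cells/well were exposed to compound at 2 or 20 µM for 48 h. Survival, as percent of untreated cells, was measured with the colorimetric tetrazolium (MTT) assay.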

| SMILES | % viability of CHO cells [%] |
| --- | --- |
| Clc1cc2nc(C3CCNCC3)n(Cc3ccc(CNCCc4cnc[nH]4)cc3)c2cc1Cl | 88.7 |
| O=c1cc(OCc2ccccc2)ccn1Cc1ccccc1 | 82.6 |
| Cc1cc(CCCOc2c(C)cc(-c3noc(C(F)(F)F)n3)cc2C)on1 | 103 |
| CCC(C)n1ncn(-c2ccc(N3CCN(c4ccc(OCC5COC(Cn6cncn6)(c6ccc(Cl)cc6Cl)O5)cc4)CC3)cc2)c1=O (stereo not drawn) | 119 |
| O=C(O)c1ccccc1Sc1ncnc2sc3c(c12)CCC3 | 103 |
| Cc1nc(Nc2ccc(F)cc2)nc(N2CCc3ccccc3C2C)c1C (stereo not drawn) | 103 |
| NC(=O)c1nccn([C@@H]2O[C@H](CO)[C@@H](O)[C@H]2O)c1=O | 91.2 |
| Nc1nc(F)nc2c1ncn2[C@H]1O[C@@H](CO)[C@H](O)[C@@H]1O | 33.8 |
| NC(=S)N/N=C/c1ncccc1N | 111 |
| CCCC1(C2CC2)c2cc(Cl)ccc2NC(=O)N1C (stereo not drawn) | 60.2 |
| COc1cc(C(C(=O)NC2CCCCC2)N(C(=O)Cc2c[nH]c3ccccc23)c2ccc(C(C)C)cc2)cc(OC)c1OC (stereo not drawn) | 90.8 |
| Oc1cccc(C(Nc2nccs2)c2ccc3cccnc3c2O)c1 (stereo not drawn) | 57.5 |
| COc1ccc(C)cc1NC(=O)c1ccc(S(=O)(=O)N2CCCCC2)cc1 | 128 |
| CCC[C@H](NC(=O)[C@@H]1[C@H]2CCC[C@H]2CN1C(=O)[C@@H](NC(=O)[C@@H](NC(=O)c1cnccn1)C1CCCCC1)C(C)(C)C)C(=O)C(=O)NC1CC1 | 94.8 |
| O=C(CSc1nnc(Br)n1-c1ccc(C2CC2)c2ccccc12)Nc1ccc(C(=O)O)cc1Cl | 98.5 |
| CC(C)(C)c1ccc(C(Cn2cccc(C(F)(F)F)c2=O)NC2Cc3ccccc3C2)cc1 (stereo not drawn) | 106 |
| O=C1NC(=O)C(Br)=C1Br | 118 |
| CC(C)Nc1nc2cc(Cl)c(Cl)cc2n1[C@H]1O[C@@H](CO)[C@H](O)[C@@H]1O | 71.9 |
| C=C[C@]1(C)C[C@@H](OC(=O)CS[C@@H]2C[C@H]3CC[C@@H](C2)N3C)[C@]2(C)[C@H](C)CC[C@]3(CCC(=O)[C@H]32)[C@@H](C)[C@@H]1O | 77.8 |

| SMILES | % viability of CHO cells [%] |
| --- | --- |
| CCCCCCC1c2ccc(O)cc2Oc2cc(O)ccc21 | 80.1 |
| O=C(NCc1ncc(C(F)(F)F)cc1Cl)c1c(Cl)cccc1Cl | 91.7 |
| CN(C)CCNC(=O)c1cccc2cccnc12 | 70.5 |
| CC(C)CCN1C(=O)C(C2=NS(=O)(=O)c3cc(NS(C)(=O)=O)ccc3N2)=C(O)[C@@H]2[C@H]3CC[C@H](C3)[C@@H]21 | 99.3 |
| CC(C)(C)c1ccc(C(=O)NC(=O)N2CCCc3ccccc32)cc1 | 94.6 |
| Cc1nc2ccc(Oc3ccccc3)cc2c2c1CCN2CCc1ccccc1 | 77.5 |
| Cc1c(OCC(F)(F)F)ccnc1CS(=O)c1nc2ccccc2[nH]1 (stereo not drawn) | 87.1 |
| O=C(CP(=O)(O)O)NCCc1cccc(Oc2ccccc2)c1 | 108 |
| N[C@@H]1CN(c2c(F)cc3c(=O)c(C(=O)O)cn([C@@H]4C[C@@H]4F)c3c2Cl)CC12CC2 | 94.4 |
| CCOC(=O)Nc1cc(NC(C)CC(C)CN(CC)CC)c2nc(-c3ccccc3)c(-c3ccccc3)nc2n1 (stereo not drawn) | 94 |
| O=S(=O)(NCB(O)O)c1cc2c(Cl)ccc(Cl)c2s1 | 91.2 |
| CN(C)CC(=O)Nc1ccc2[nH]c(=O)c3ccccc3c2c1 | 97.8 |
| Cc1nc(-c2ccc(C3N(C)c4ccc(F)cc4C(=O)N3c3ccccc3)s2)cs1 (stereo not drawn) | 97.8 |
| CCc1cc(Nc2cc(=O)n(CCN3CCN(C(=O)c4ccccc4)CC3)c(=O)[nH]2)ccc1C | 93.2 |
| CCOC(=O)N[C@@H]1CC[C@@H]2[C@@H](C1)C[C@H]1C(=O)O[C@H](C)[C@H]1[C@H]2/C=C/c1ccc(-c2cccc(F)c2)cn1 | 72.3 |
| O=C(N[C@H](Cc1cccc2ccccc12)C(=O)NCCc1c[nH]cn1)C1Cc2ccccc2C1 | 95.1 |
| Cc1nc(N(C)C(=O)Cc2ccc(-c3ccccn3)cc2)sc1S(N)(=O)=O | 85.2 |
| COc1ccc(C[C@@H](C)[C@@H](C)Cc2ccc(OC)c(OC)c2)cc1OC | 81.9 |
| Nc1nnnn1CCOc1c2[nH]c3ccc(Cl)cc3c2cc2c1[nH]c1ccc(Cl)cc12 | 98.6 |
